Experimental data published in PubChem BioAssay AID1159580 (chemical genetic matrix, 2015).
Values joined by “and” are separate entries in the source; they are usually repeats but may differ in a detail not shown here. Equal entries are not always repeated. In all, about 5,500 compounds went through this assay and about 2,000 (36%) were called active. Not shown: some 18% with an inconclusive outcome. Rule as the data show it: active = normalized growth mostly below about 0.91 (no sharp cut-off); inconclusive = no clear call, values can overlap the other calls; inactive = mostly above about 0.92. The list shows a part of the results.

Assay: chemical genetic growth profiling, strain panel (AID 1159580);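 also: tested at 20 µM; growth read once vehicle control cultures reached saturation at 30 °C; 1 = growth at the plate median or of vehicle wells; lower values mean less growth of the strain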
Conditions: S. cerevisiae deletion strains, growth OD

Measured: normalized growth

N=c1nc(N2CCCCC2)cc(N)n1O
inactive: locus YAL013W, strain DEP1, stronger effect = lower value 0.981 and 0.989 | locus YAL021C, strain ccr4, stronger effect = lower value 0.989 | locus YAL026C, strain drs2, stronger effect = lower value 1 | locus YAL030W, strain snc1, stronger effect = lower value 0.984 | locus YAL040C, strain CLN3, stronger effect = lower value 1.03 | locus YBL061C, strain skt5, stronger effect = lower value 0.977 | locus YBR009C, strain hhf1, stronger effect = lower value 1 | locus YBR021W, strain FUR4, stronger effect = lower value 1.09 | locus YBR023C, strain chs3, stronger effect = lower value 0.985 | locus YBR171W, strain sec66, stronger effect = lower value 0.984 | locus YBR229C, strain ROT2, stronger effect = lower value 0.955 | locus YBR231C, strain swc5, stronger effect = lower value 1 | locus YBR279W, strain paf1, stronger effect = lower value 0.992 | locus YCL011C, strain gbp2, stronger effect = lower value 0.963 | locus YCL016C, strain dcc1, stronger effect = lower value 0.97 | locus YCL029C, strain bik1, stronger effect = lower value 0.99 | locus YCL061C, strain MRC1 (second series), stronger effect = lower value 1 | locus YCL061C, strain MRC1, stronger effect = lower value 0.991 | locus YCL069W, strain vba3, stronger effect = lower value 0.992 | locus YCR088W, strain abp1, stronger effect = lower value 0.989 | locus YDL005C, strain med2, stronger effect = lower value 0.997 | locus YDL035C, strain GPR1, stronger effect = lower value 0.98 | locus YDL040C, strain nat1, stronger effect = lower value 0.992 | locus YDL074C, strain BRE1, stronger effect = lower value 1.02 | locus YDL101C, strain DUN1, stronger effect = lower value 0.988 | locus YDL134C, strain PPH21, stronger effect = lower value 0.975 | locus YDL185W, strain tfp1, stronger effect = lower value 0.978 | locus YDL192W, strain arf1, stronger effect = lower value 0.983 | locus YDR001C, strain nth1, stronger effect = lower value 0.979 | locus YDR069C, strain doa4, stronger effect = lower value 0.996 | locus YDR101C, strain arx1, stronger effect = lower value 1.01 | locus YDR137W, strain rgp1, stronger effect = lower value 0.977 | locus YDR150W, strain NUM1, stronger effect = lower value 0.963 and 1.01 | locus YDR159W, strain sac3, stronger effect = lower value 1.04 | locus YDR162C, strain NBP2, stronger effect = lower value 0.968 | locus YDR195W, strain ref2 0.981 | locus YDR297W, strain sur2, stronger effect = lower value 0.981 | locus YDR318W, strain mcm21, stronger effect = lower value 1 | locus YDR334W, strain swr1, stronger effect = lower value 0.936 | locus YDR335W, strain msn5, stronger effect = lower value 0.979 | locus YDR363W, strain ESC2, stronger effect = lower value 0.979 | locus YDR388W, stronger effect = lower value 0.949 | locus YDR392W, strain spt3, stronger effect = lower value 0.964 | locus YDR502C, strain sam2, stronger effect = lower value 0.959 | locus YEL003W, strain gim4, stronger effect = lower value 0.992 | locus YEL037C, strain rad23, stronger effect = lower value 0.989 | locus YEL061C, strain CIN8 (second series), stronger effect = lower value 0.982 | locus YEL061C, strain CIN8, stronger effect = lower value 0.982 | locus YER002W, strain NOP16, stronger effect = lower value 1.02 | locus YER015W, strain faa2, stronger effect = lower value 0.985 | locus YER016W, strain bim1, stronger effect = lower value 0.998 | locus YER110C, stronger effect = lower value 0.955 | locus YER111C, strain swi4, stronger effect = lower value 0.987 | locus YER155C, strain BEM2 (second series), stronger effect = lower value 1.03 | locus YER155C, strain BEM2, stronger effect = lower value 1.01 | locus YER167W, strain BCK2, stronger effect = lower value 0.989 | locus YFR010W, strain ubp6, stronger effect = lower value 0.982 | locus YGL078C, strain dbp3, stronger effect = lower value 0.985 | locus YGL086W, strain mad1, stronger effect = lower value 0.961 | locus YGL167C, strain pmr1, stronger effect = lower value 0.985 | locus YGL173C, strain kem1, stronger effect = lower value 0.984 | locus YGL227W, strain vid30, stronger effect = lower value 0.996 | locus YGL240W, strain doc1, stronger effect = lower value 1 | locus YGL248W, strain PDE1, stronger effect = lower value 0.981 | locus YGL253W, strain hxk2, stronger effect = lower value 0.96 | locus YGR078C, strain PAC10, stronger effect = lower value 1 and 0.978 | locus YGR135W, strain pre9, stronger effect = lower value 0.99 | locus YGR229C, strain SMI1, stronger effect = lower value 1.01 | locus YGR252W, strain gcn5, stronger effect = lower value 0.867 | locus YHR013C, strain ard1, stronger effect = lower value 0.962 | locus YHR027C, strain rpn1, stronger effect = lower value 0.976 | locus YHR030C, strain SLT2, stronger effect = lower value 0.982 | locus YHR079C, strain IRE1 (second series), stronger effect = lower value 1 | locus YHR079C, strain IRE1, stronger effect = lower value 0.997 | locus YHR094C, strain hxt1, stronger effect = lower value 0.991 | locus YHR129C, strain ARP1, stronger effect = lower value 0.988 | locus YHR142W, strain chs7, stronger effect = lower value 0.971 | locus YHR200W, strain rpn10, stronger effect = lower value 0.993 | locus YIL066C, strain RNR3, stronger effect = lower value 0.975 | locus YIL073C, strain SPO22, stronger effect = lower value 0.94 | locus YIL125W, strain kgd1, stronger effect = lower value 0.985 | locus YIR030C, strain dcg1, stronger effect = lower value 0.982 | locus YJL092W, strain hpr5, stronger effect = lower value 0.988 | locus YJL095W, strain BCK1 (second series), stronger effect = lower value 0.986 | locus YJL095W, strain BCK1, stronger effect = lower value 1.01 and 0.985 | locus YJL115W, strain asf1, stronger effect = lower value 0.966 | locus YJL129C, strain trk1, stronger effect = lower value 1 | locus YJL134W, strain LCB3, stronger effect = lower value 0.978 | locus YJL154C, strain vps35, stronger effect = lower value 0.976 | locus YJL164C, strain tpk1, stronger effect = lower value 0.999 | locus YJL166W, strain qcr8, stronger effect = lower value 0.957 | locus YJL168C, strain set2, stronger effect = lower value 0.995 | locus YJL187C, strain SWE1 (second series), stronger effect = lower value 0.983 | locus YJL187C, strain SWE1, stronger effect = lower value 0.992 | locus YJR043C, strain POL32, stronger effect = lower value 1.02 | locus YJR066W, strain TOR1, stronger effect = lower value 0.932
